# Assay results reported in ChEMBL document CHEMBL3433997, “St. Jude Leishmania screening dataset” (2016).
# Molecular target: Glucose transporter (Leishmania mexicana) (UniProt O61059)
# Test: ST_JUDE_LEISH: Cytotoxicity at 2uM final concentration against transgenic Leishmania Mexicana promastigotes LmGT2 that are glucose transport deficient and complemented with the L. Mexicana glucose transporter 2. Activity is measured by DNA content using SYBR green in vitro
# Type: functional
row,Structure (SMILES),inhibition [%]
1,NC(=O)c1cccc(C(=O)Nc2cccc(-c3csc(-c4nc5ccccc5[nH]4)c3)c2)c1,2.09
2,Cc1cccc2nc(-c3ccc(-c4ccc(CNCC5CCCO5)cc4)cc3)[nH]c12 (stereo not given),6.42
3,O=C(Nc1ccc(N2CCN(C(=O)/C=C/c3ccccc3)CC2)c(Cl)c1)c1ccc([N+](=O)[O-])o1,13.7
4,Cc1ccc(Oc2ccccc2NC(=O)CCc2nc3ccccc3c(=O)[nH]2)cc1,2.88
5,CCCOc1cc(O)c(-c2[nH]nc(C)c2Oc2ccccc2)cc1CC,-1
6,COc1ccc(-c2cccc(NC(=O)c3cccc(F)c3)c2)cc1CN1CCCN(C)CC1,-0.49
7,O=C(/C=C/c1ccc(C(F)(F)F)cc1)NCCCCCN1CCCN(C(=O)Nc2cccc(Cl)c2)CC1,1.47
8,O=C(Nc1ccc(F)c(Cl)c1)NC1CCN(c2ccnc3cc(Cl)ccc23)C1 (stereo not given),8.81
9,c1cc(CN2CCCCC2)cc(-c2ccc(-c3nc4ccccc4[nH]3)s2)c1,-0.82
10,O=C(Nc1cc(Cl)cc(Cl)c1)N[C@H]1CCN(CCCCCNC(=O)C2CC2c2ccc(Cl)c(Cl)c2)C1 (stereo not given in full),2.06
11,Cc1cc2c(NC(=O)NC3CCN(CCc4cccc(Cl)c4)CC3)cccc2cn1,-3.28
12,O=C(NCc1ccccn1)C(c1cc2ccccc2o1)N1CCN(C(c2ccccc2)c2ccccc2)CC1 (stereo not given),2.55
13,O=C(Nc1ccc(-c2oc(C(=O)NCCc3cccc(Cl)c3)cc2-c2ccncc2)cc1)Nc1cccc(Cl)c1,2.92
14,O=C(NC1CCC(N2CCN(c3cccc(C(F)(F)F)c3)CC2)CC1)c1cc2ccccc2[nH]1 (stereo not given),5.57
15,Cc1ccc(-n2c(=O)c3c(n4c(SC(C)C)nnc24)-c2ccccc2CC32CCCCC2)cc1,5.47
